Measurements published in PubChem BioAssay AID740 (SRMLSC, 2007).
The campaign covered roughly 96,000 compounds. About 65 (0.07%) were called active. The sample holds actives, similar compounds and a random draw of the others, so the mix is not that of the screen. Unmarked numbers belong to inactive results. Rule as the data show it: active = inhibition above about 25%; inactive = the rest.

assay: unspecified inhibition readout at 50 µM (AID 740); conditions: unspecified screen; hits give high values

Which inhibition does the source give for `COc1c(C(C)C)cc(NC(C)=O)cc1C(C)C` here?
The inhibition was 87.4% (active).

For `O=C1NC2=C(C(=O)c3ccccc32)C(c2ccccc2)N1` (stereo not drawn), which inhibition is on record?
Its inhibition is 0.35%.

Which inhibition does the source give for `CCn1c(SCc2nc(-c3ccccc3)no2)nnc1-c1cccs1` here?
The inhibition was 0.11%.

Which inhibition does the source give for `O=C(CSc1ccc2nnc(-c3ccccc3)n2n1)NCc1ccco1` here?
Its inhibition is 3.91%.

For `Nc1nc(SCc2ccccc2)[nH]c(=O)c1-c1ccccc1`, which inhibition is on record?
Its inhibition is “inactive”.

For `O=C(CSc1ccc2nnc(-c3ccncc3)n2n1)NCc1ccco1`, which inhibition is on record?
Its inhibition is 28.9% (active).

For `O=C(O)CCS(=O)(=O)c1nc(-c2cccs2)cc(C(F)(F)F)n1`, which inhibition is on record?
Its inhibition is “inactive”.

For `COc1ccc2nnc(-c3ccccc3)n2n1`, which inhibition is on record?
The inhibition was 1.04%.

Which inhibition does the source give for `CCCN(CCC)C(=O)Cn1c(=O)n(CCCCC(=O)NC2CCCC2)c(=O)c2ccccc21` here?
Its inhibition is 0.15%.

For `O=C(O)c1cc2nc(-c3ccc(F)cc3)cc(C(F)(F)F)n2n1`, which inhibition is on record?
Its inhibition is 1.93%.

With `Cc1ccccc1N(CC(=O)NC1CCCC1)C(=O)c1oc(C(C)(C)C)cc1C` as the molecule, how does the inhibition read?
The inhibition was 2.02%.

For `CC(C)(C)c1ccc(S(=O)(=O)n2c(CN3CCOCC3)nc3ccccc32)cc1`, which inhibition is on record?
Its inhibition is 0.34%.

Which inhibition does the source give for `COc1ccc(C(=O)CSc2nc(C)cc(=O)[nH]2)cc1` here?
Its inhibition is “inactive”.

Which inhibition does the source give for `Cc1cc(NS(=O)(=O)c2ccc(NC(=O)c3cc(-c4cccnc4)nc4ccc(Cl)cc34)cc2)no1` here?
The inhibition was 2.18%.

With `CCC(=O)N1CCN(c2ccccc2NC(=O)COc2ccccc2Cl)CC1` as the molecule, how does the inhibition read?
The inhibition was “inactive”.

Which inhibition does the source give for `O=c1[nH]nc(Sc2ncnc3sccc23)n1CCc1ccccc1` here?
Its inhibition is 9.99%.

With `Cc1nc2ccccc2c(=O)n1C1CCCCCC1` as the molecule, how does the inhibition read?
The inhibition was 1.75%.

For `O=C(C1CCN(C2CC(=O)N(c3cccc(Cl)c3)C2=O)CC1)N1CCCC1` (stereo not drawn), which inhibition is on record?
The inhibition was 0.33%.

For `CC(C)(C)OC(=O)NCCc1nnc(SCC(=O)c2ccc(Cl)cc2)o1`, which inhibition is on record?
Its inhibition is “inactive”.

For `CCS(=O)(=O)Nc1ccc(-c2ccc(NS(=O)(=O)CC)c(OC)c2)cc1OC`, which inhibition is on record?
The inhibition was 0.7%.

Which inhibition does the source give for `Cc1nc2scc(-c3ccccc3)c2c(=O)n1/N=C/c1ccco1` here?
Its inhibition is “inactive”.

For `CCCCn1c(=O)c(C(=O)Nc2cnccn2)c(O)c2ccccc21`, which inhibition is on record?
The inhibition was 1.68%.

With `CS(=O)(=O)c1nc(-c2cccs2)cc(C(F)(F)F)n1` as the molecule, how does the inhibition read?
The inhibition was 26.1% (active).

For `N#Cc1ccccc1NC(=O)COC(=O)c1ccc2c(c1)OCCO2`, which inhibition is on record?
Its inhibition is “inactive”.

Which inhibition does the source give for `CN1c2ccsc2C(O)=C(C(=O)Nc2ccccc2)S1(=O)=O` here?
The inhibition was 26.4% (active).

With `COCCNC(=O)C(c1ccccc1)N(CCOC)C(=O)Cn1nnc2ccccc21` (stereo not drawn) as the molecule, how does the inhibition read?
The inhibition was 37.1% (active).

With `O=C(NCCN1CCOCC1)N1c2ccccc2Sc2ccccc21` as the molecule, how does the inhibition read?
The inhibition was 0.23%.

Which inhibition does the source give for `Oc1ccc2oc3c(c2c1)CCCC3` here?
Its inhibition is “inactive”.

With `COc1ccc(OC)c(-n2c(SCC(N)=O)nnc2-c2c[nH]c3ccccc23)c1` as the molecule, how does the inhibition read?
The inhibition was 1.03%.

Which inhibition does the source give for `Cc1ccc(NC(=O)c2noc3c2CCc2ccccc2-3)cc1` here?
The inhibition was “inactive”.

With `O=C(CN1CCN(C2CCCCC2)CC1)NCCC1=CCCCC1` as the molecule, how does the inhibition read?
Its inhibition is “inactive”.

For `COc1cccc(C2=NOC(C(=O)Nc3cc(C)nn3-c3ccccc3)C2)c1OC` (stereo not drawn), which inhibition is on record?
Its inhibition is “inactive”.

For `CCNc1nc(NCC)nc(SCCOC(=O)COc2ccc(Cl)cc2Cl)n1`, which inhibition is on record?
Its inhibition is “inactive”.

For `CCS(=O)(=O)c1ccc2oc(SCC(=O)NCCC3=CCCCC3)nc2c1`, which inhibition is on record?
Its inhibition is 10.4%.

With `Cc1ccc(NC(=O)NCCCN2CCCC2=O)cc1` as the molecule, how does the inhibition read?
Its inhibition is 1.44%.

Which inhibition does the source give for `Cc1nc2nc(-c3ccccc3)[nH]n2c(=O)c1Cc1ccccc1` here?
Its inhibition is 62% (active).

For `CCc1c(C)nc2[nH]nc(-c3ccccc3)n2c1=O`, which inhibition is on record?
Its inhibition is 39.6% (active).

Which inhibition does the source give for `CC(=O)Cc1nsc(NC(=O)c2ccc(-c3ccccc3Cl)o2)n1` here?
Its inhibition is “inactive”.

Which inhibition does the source give for `CN(C)CCNc1ncnc2c1sc1nc(N3CCOCC3)c3c(c12)CC(C)(C)SC3` here?
The inhibition was “inactive”.

For `Cc1nnc(SCC(=O)N2c3ccccc3Sc3ccccc32)n1N`, which inhibition is on record?
Its inhibition is 0.91%.

For `O=C1NC2=C(CCc3ccccc32)C(c2ccc(Br)cc2)N1` (stereo not drawn), which inhibition is on record?
The inhibition was 70.4% (active).

Which inhibition does the source give for `O=C(c1ccc(F)cc1)C(CN1CCOCC1)c1ccccc1` (stereo not drawn) here?
The inhibition was “inactive”.

For `CCOC(=O)c1cnc(SCC(=O)N2CCc3ccccc32)nc1N`, which inhibition is on record?
The inhibition was “inactive”.

For `CCc1c(C)nc2[nH]nc(-c3ccccc3C)n2c1=O`, which inhibition is on record?
Its inhibition is 36.2% (active).

With `CC(NC(=O)C1CCCN1S(=O)(=O)c1cccc2cccnc12)c1ccccc1` (stereo not drawn) as the molecule, how does the inhibition read?
The inhibition was 3.39%.

For `CC(C)(C)OC(=O)N[C@@H](Cc1ccccc1)c1nnc(SCC(=O)O)o1`, which inhibition is on record?
The inhibition was 0.84%.

With `CC1CCCN(C(=O)Nc2cccc(NC(=O)N3CCCC(C)C3C)c2)C1C` (stereo not drawn) as the molecule, how does the inhibition read?
Its inhibition is 0.11%.

Which inhibition does the source give for `Cc1ccc(S(=O)(=O)CC(N)=O)cc1` here?
Its inhibition is 0.12%.

With `Cc1ccccc1NS(=O)(=O)c1ccc(C2CNC(=O)C2)cc1` (stereo not drawn) as the molecule, how does the inhibition read?
Its inhibition is 0.38%.

Which inhibition does the source give for `CC1(C)Cc2c(c(N3CCOCC3)nc3sc4c(NN)ncnc4c23)CS1` here?
The inhibition was 27.3% (active).

With `O=C(c1ccco1)N1CCN(c2cc(C(F)(F)F)nc3ncnn23)CC1` as the molecule, how does the inhibition read?
The inhibition was 1.54%.

For `COc1ccc(NC(=O)CCN2CCCCCC2)c(OC)c1`, which inhibition is on record?
Its inhibition is 0.25%.

For `NC1C2CN(c3nc4c(cc3F)c(=O)c(C(=O)O)cn4-c3ccc(F)cc3F)CC12` (stereo not drawn), which inhibition is on record?
The inhibition was 27.2% (active).
